Measurements taken from PMC11995724, “Antibiotic target discovery by integrated phenotypic and activity-based profiling of electrophilic fragments” (Cell chemical biology, 2025).
About 110 (3.4%) of roughly 3,200 compounds showed an effect of 50% or more. Many of the other results were omitted from the sample, so strong results are more common in it than they were.

Tested on: T1, V. cholerae SAD30
T1 construct: SAD30
Set-up: species or system S. aureus MSSA476 (TSB) or V. cholerae SAD30 (LB); 384-well bacterial growth screen at 25 uM, OD600 relative to DMSO control
Conditions: relative growth, OD600, LB; 25 µM; inhibitor

Structure (SMILES)	% of control remaining
C=CC(=O)N1CCC(C(=O)N[C@H]2CC[C@@H]2O)(c2ccccc2)CC1 (racemic) [3-G08, rac-N-[(1R,2R)-2-hydroxycyclobutyl]-4-phenyl-1-(prop-2-enoyl)piperidine-4-carboxamide]	93.3248%
COc1cc([N+](=O)[O-])ccc1N1C(=O)C=CC1=O [10-H13, 1-(2-methoxy-4-nitrophenyl)-2,5-dihydro-1H-pyrrole-2,5-dione]	24.625%
CC(Cl)C(=O)Nc1cc([N+](=O)[O-])ccc1Cl (stereo not drawn) [6-I14, 2-chloro-N-(2-chloro-5-nitrophenyl)propanamide]	87.6671%
COc1ccc([N+](=O)[O-])cc1N1C(=O)C=CC1=O [10-P13, 1-(2-methoxy-5-nitrophenyl)-2,5-dihydro-1H-pyrrole-2,5-dione]	32.7294%
CC(NC(=O)CCl)c1ccc2c(c1)CCCC2 (stereo not drawn) [4-B03, 2-chloro-N-[1-(5,6,7,8-tetrahydronaphthalen-2-yl)ethyl]acetamide]	113.867%
C=CC(=O)Nc1ccnn1Cc1cccc(Cl)c1 [1-N14, N-{1-[(3-chlorophenyl)methyl]-1H-pyrazol-5-yl}prop-2-enamide]	86.3592%
O=C(CCl)c1ccc2c(c1)-c1ccccc1C2 [10-H17, 2-chloro-1-(9H-fluoren-3-yl)ethan-1-one]	91.4865%
Cc1cc(C(=O)CCl)c(C)s1 [10-K16, 2-chloro-1-(2,5-dimethylthiophen-3-yl)ethan-1-one]	28.6772%
COc1ccc(C=C(C#N)C(=O)Nc2c(C)cccc2C)cc1OC [8-A17, 2-cyano-3-(3,4-dimethoxyphenyl)-N-(2,6-dimethylphenyl)prop-2-enamide]	86.6757%
Cc1noc(C)c1C(=O)CCl [10-K13, 2-chloro-1-(3,5-dimethyl-1,2-oxazol-4-yl)ethan-1-one]	23.0664%
COc1ccccc1CN(C)C(=O)CCl [6-C09, 2-chloro-N-[(2-methoxyphenyl)methyl]-N-methylacetamide]	89.7905%
Cc1cc(NC(=O)CCl)n(-c2ccccc2)n1 [4-G05, 2-chloro-N-(3-methyl-1-phenyl-1H-pyrazol-5-yl)acetamide]	102.825%
O=C(CCl)c1cscn1 [10-L08, 2-chloro-1-(1,3-thiazol-4-yl)ethan-1-one]	0%
C=CC(=O)NC1(C(N)=O)Cc2ccccc2C1 [2-D15, 2-(prop-2-enamido)-2,3-dihydro-1H-indene-2-carboxamide]	88.8063%
CC(Cl)C(=O)NCCC1=CCCCCC1 (centres unmarked) [5-N19, 2-chloro-N-[2-(cyclohept-1-en-1-yl)ethyl]propanamide]	88.2631%
CCc1nocc1CN(C)C(=O)CCl [5-B11, 2-chloro-N-[(3-ethyl-1,2-oxazol-4-yl)methyl]-N-methylacetamide]	90.6168%
C=CCNC(=O)C(C#N)=Cc1cccc(C(F)(F)F)c1 [8-L09, 2-cyano-N-(prop-2-en-1-yl)-3-[3-(trifluoromethyl)phenyl]prop-2-enamide]	71.8559%
C=CC(=O)NC(=O)NCc1ccccc1 [1-I04, 1-benzyl-3-(prop-2-enoyl)urea]	96.861%

Structure (SMILES)	% of control remaining
CC(NC(=O)CCl)C(=O)N1CCCCC1C (stereo not drawn) [5-M06, 2-chloro-N-[1-(2-methylpiperidin-1-yl)-1-oxopropan-2-yl]acetamide]	96.6691%
O=C(CCl)Nc1cccc(Oc2ccccc2)c1 [4-P19, 2-chloro-N-(3-phenoxyphenyl)acetamide]	96.6142%
O=C(CCl)Nc1nnc(-c2ccccc2Cl)s1 [6-K17, 2-chloro-N-[5-(2-chlorophenyl)-1,3,4-thiadiazol-2-yl]acetamide]	95.8574%
C=CC(=O)N(CC)CC(=O)N1CC(C)(C)C1c1nccn1C (centres unmarked) [2-J16, N-{2-[3,3-dimethyl-2-(1-methyl-1H-imidazol-2-yl)azetidin-1-yl]-2-oxoethyl}-N-ethylprop-2-enamide]	90.3503%
CS(=O)(=O)c1ccc(CNC(=O)CCl)cc1 [6-O12, 2-chloro-N-[(4-methanesulfonylphenyl)methyl]acetamide]	95.2507%
C=CC(=O)N(CCO)c1ccc(C(=O)O)cc1 [1-M10, 4-[N-(2-hydroxyethyl)prop-2-enamido]benzoic acid]	88.6398%
CC(C)Oc1ccc2[nH]cc(C(=O)CCl)c2c1 [10-E03, 2-chloro-1-[5-(propan-2-yloxy)-1H-indol-3-yl]ethan-1-one]	105.669%
COc1ccc(OC)c(C(C)NC(=O)CCl)c1 (centres unmarked) [4-M19, 2-chloro-N-[1-(2,5-dimethoxyphenyl)ethyl]acetamide]	102.48%
Cc1ccc(C(=O)CCl)o1 [10-A09, 2-chloro-1-(5-methylfuran-2-yl)ethan-1-one]	117.514%
C=CC(=O)N[C@H]1CCN(S(=O)(=O)c2ccccc2)C1 [3-P11, N-[(3S)-1-(benzenesulfonyl)pyrrolidin-3-yl]prop-2-enamide]	106.205%
Cc1c(Cl)cccc1NC(=O)CNC(=O)CCl [5-N20, 2-chloro-N-{[(3-chloro-2-methylphenyl)carbamoyl]methyl}acetamide]	102.049%
C=CC(=O)NCc1ccno1 [1-O07, N-[(1,2-oxazol-5-yl)methyl]prop-2-enamide]	86.846%
O=C(CCc1ccccc1)NC1CCN(C(=O)CCl)CC1 [5-L08, N-[1-(2-chloroacetyl)piperidin-4-yl]-3-phenylpropanamide]	100.704%
C=CC(=O)NCCn1cc(Cl)c(C(F)(F)F)n1 [2-F03, N-{2-[4-chloro-3-(trifluoromethyl)-1H-pyrazol-1-yl]ethyl}prop-2-enamide]	108.106%
CSc1ccc(C(=O)CCl)cc1 [10-E07, 2-chloro-1-[4-(methylsulfanyl)phenyl]ethan-1-one]	0%
C=CC(=O)NCC(=C)c1ccccc1 [2-B09, N-(2-phenylprop-2-en-1-yl)prop-2-enamide]	87.2624%
O=C(CCl)Nc1c(Cl)cccc1C(F)(F)F [5-B04, 2-chloro-N-[2-chloro-6-(trifluoromethyl)phenyl]acetamide]	98.0141%
